# Values without a mark were called inactive. Records with an inconclusive call do not appear. Where a call stands in place of a potency, no number is given. Active and inactive are the calls of the source. Unless noted, calls come from the whole dose curve.
# How the values were obtained:
# [1] = Nuclear factor erythroid 2-related factor 2/antioxidant responsive element (Nrf2/ARE) small molecule agonists: qHTS cell viability counter screen in human keratinocytes (AID 1919968; active = well fitted curve in the direction sought with a large enough effect in the repeat runs; an effect the other way counts as inactive or inconclusive; note: nearly all actives have a fitted effect of over 55% in size)
# In short: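 Parallel cytotoxicity read: KeratinoSens HaCaT cells, compound treatment 23 h, viability by CellTiter-Fluor fluorescence 1 h post-reagent.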
# [2] = Nuclear factor erythroid 2-related factor 2/antioxidant responsive element (Nrf2/ARE) small molecule agonists: luciferase reporter gene qHTS assay in human keratinocytes (AID 1919969); note: nearly all actives have a fitted effect of over 35% in size; note: potency is the fitted concentration of half-maximal effect
# [3] = biological target: Gonadotropin-releasing hormone receptor (Homo sapiens) (UniProt P30968); assay: Human gonadotropin-releasing hormone receptor (GnRHR) small molecule agonists, calcium flux assay in GnRHR-HEK293 cells (AID 1920063); note: nearly all actives have a fitted effect of over 35% in size
# In short: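 Calcium flux, agonist mode, human GnRHR stably integrated in HEK293; dye 1 h at 37 C before compound; Ex/Em=480/540 kinetic read, 3 min; 15 concentrations, triplicate.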
# [4] = biological target: KiSS-1 receptor (Homo sapiens) (UniProt Q969F8); assay: Human kisspeptin (KISS1R) small molecule agonists, calcium flux assay in KISS1R-HEK293 cells (AID 1920064; active = well fitted curve in the direction sought with a large enough effect in the repeat runs; an effect the other way counts as inactive or inconclusive)
# In short: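 Triplicate 15-concentration series were applied to dye-loaded human KISS1R HEK293 cells, and agonist-evoked calcium fluorescence was captured for 3 min.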
# [5] = G protein-coupled receptor (GPCR) small molecule agonists, calcium flux assay: HEK293 wild type cell line counter screen (AID 1920065)
# In short: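 Non-specific calcium responders were flagged by adding DMSO-dissolved compounds to dye-loaded cells and reading 480/540 nm fluorescence each second for 3 min; ATP served as positive control.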
# [6] = p53 small molecule agonists, cell-based qHTS assay with human liver microsomes: qHTS cell viability counter screen (AID 1963579); note: nearly all actives have a fitted effect of over 45% in size
# In short: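 In this multiplexed counter screen, the reporter plates were subsequently treated with CellTiter-Glo so that cell viability, reflected by luminescence, could be recorded for p53RE-bla cells dosed 16 h with compounds under microsomal activation (HLM and NADPH).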
# [7] = p53 small molecule agonists, cell-based qHTS assay with rat liver microsomes: qHTS cell viability counter screen (AID 1963580); note: nearly all actives have a fitted effect of over 45% in size
# In short: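 Cytotoxicity counter screen: intracellular ATP measured by CellTiter-Glo luminescence in the same wells as the beta-lactamase reporter read, on HCT-116 p53RE-bla cells exposed 16 h at 37 C to compounds with rat liver microsomes and NADPH, each 0.5 mg/mL final.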
# [8] = p53 small molecule agonists, cell-based qHTS assay: qHTS cell viability counter screen (AID 1963581); note: nearly all actives have a fitted effect of over 45% in size
# In short: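 Multiplexed with the reporter read, a CellTiter-Glo step (30 min, room temperature) gauges ATP-based viability of HCT-116 p53RE-bla cells after 16 h compound incubation at 37 C.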
# [9] = biological target: 5-hydroxytryptamine receptor 2A (Homo sapiens) (UniProt P28223); assay: 5-hydroxytryptamine receptor 2A (HTR2A) small molecule antagonists, cell-based qHTS assay (AID 1963586); note: nearly all actives have a fitted effect of over 45% in size
# In short: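 CHO cells stably expressing human HTR2A were plated for 18 h at 37 C, then loaded with calcium dye for 1 h. Compounds were preincubated 5 min at room temperature before DOI (4 nM solution) was added. Kinetic fluorescence was read for 3 min.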
# [10] = biological target: 5-hydroxytryptamine receptor 2A (Homo sapiens) (UniProt P28223); assay: 5-hydroxytryptamine receptor 2A (HTR2A) small molecule agonists, cell-based qHTS assay (AID 1963587); note: nearly all actives have a fitted effect of over 30% in size
# In short: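 CHO cells stably expressing human HTR2A, plated 18 h, loaded with calcium dye 1 h at 37 C. Agonist mode: compounds added and intracellular calcium fluorescence recorded kinetically for 2 min at 1 sec intervals.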
# [11] = biological target: Muscarinic acetylcholine receptor M1 (Homo sapiens) (UniProt P11229); assay: Cholinergic receptor muscarinic 1 (CHRM1) small molecule antagonists, cell-based qHTS assay (AID 1963588); note: nearly all actives have a fitted effect of over 40% in size; note: potency is the fitted concentration of half-maximal effect
# In short: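 Compounds were tested at 15 concentrations in three independent runs. Dye-loaded CHRM1-CHO cells were exposed 5 min at room temperature before stimulation by acetylcholine added at 50nM. Intracellular calcium was read kinetically on FDSS for 3 min.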
# [12] = biological target: Muscarinic acetylcholine receptor M1 (Homo sapiens) (UniProt P11229); assay: Cholinergic receptor muscarinic 1 (CHRM1) small molecule agonists, cell-based qHTS assay (AID 1963589); note: nearly all actives have a fitted effect of over 35% in size
# In short: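 qHTS, 15-point titration, 3 independent runs: compounds pin-transferred onto dye-loaded CHRM1-CHO cells (human M1), calcium fluorescence followed every second to detect agonism.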
# [13] = cAMP Responsive Elements (CRE) small molecule agonists, cell-based qHTS assay (AID 1963590)
# In short: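 Quantitative HTS for CRE agonists: HEK 293T CRE-bla cells, overnight plating, 3 h compound incubation at 37 C/5% CO2, then 2 h room-temperature LiveBLAzer B/G FRET substrate loading.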
# [14] = cAMP Responsive Elements (CRE) small molecule antagonists, cell-based qHTS assay (AID 1963591; active = well fitted inhibition curve with a large enough effect in the signal ratio in the repeat runs, not every such curve was filed as active; the % refers to the signal ratio)
# In short: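 Fluorescence intensity from cleaved LiveBLAzer B/G substrate (2 h, room temperature) quantified CRE-bla activity in HEK 293T cells exposed 3 h to compound with 0.25 uM final NKH477.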
# [15] = biological target: Beta-2 adrenergic receptor (Homo sapiens) (UniProt P07550); assay: Adrenergic beta2 receptor (ADRB2) small molecule agonists, cell-based qHTS assay (AID 1963593);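 note: CHO cells stably overexpressing human ADRB2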
# In short: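 CHO cells stably over-expressing ADRB2 were plated overnight at 37C, then dosed with compounds plus a stimulation mix containing 100uM IBMX and 25uM Ro-20-1724 for 0.5hr at room temperature. cAMP was measured by HTRF competition, 1hr.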
# [16] = biological target: D(2) dopamine receptor (Homo sapiens) (UniProt P14416); assay: Dopamine D2 receptor (DRD2) small molecule agonists, cell-based qHTS assay (AID 1963594); note: nearly all actives have a fitted effect of over 35% in size
# In short: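 HEK293 cells stably expressing human DRD2, pre-treated with PDE inhibitor Ro20-1724 (0.1 mM final) and compound 10 min at room temperature, then stimulated with NKH477 (200nM […]) for 30 min. cAMP read by HTRF (665/620 nm).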
# [17] = biological target: D(2) dopamine receptor (Homo sapiens) (UniProt P14416); assay: Dopamine D2 receptor (DRD2) small molecule antagonists, cell-based qHTS assay (AID 1963595; active = well fitted inhibition curve with a large enough effect in the signal ratio in the repeat runs, with a control signal flat; the % refers to the signal ratio)
# In short: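 Cells were plated and grown for 24 h at 37 °C. Ro20-1724 (0.1 mM final) went in first, then compound for 10 min. NKH477 (200 nM) with quinpirole (12 nM) followed for 30 min at RT, then HTRF detection reagents for 1 h.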
# [18] = biological target: Beta-2 adrenergic receptor (Homo sapiens) (UniProt P07550); assay: Adrenergic beta2 receptor (ADRB2) small molecule antagonists, cell-based qHTS assay (AID 1963592); note: series mostly up to about 92 µM; nearly all actives have a fitted effect of over 50% in size
# In short: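 Assay format: CHO-ADRB2 cells, 18-20hr seeding at 37C/5% CO2, then compound plus 1nM isoproterenol agonist mix for 0.5hr RT. Homogeneous time-resolved fluorescence cAMP detection after 1hr, expressed as 665/615 nm ratio.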
# Chain of 5-hydroxytryptamine receptor 2A (Homo sapiens) (P28223 whole entry, looked up): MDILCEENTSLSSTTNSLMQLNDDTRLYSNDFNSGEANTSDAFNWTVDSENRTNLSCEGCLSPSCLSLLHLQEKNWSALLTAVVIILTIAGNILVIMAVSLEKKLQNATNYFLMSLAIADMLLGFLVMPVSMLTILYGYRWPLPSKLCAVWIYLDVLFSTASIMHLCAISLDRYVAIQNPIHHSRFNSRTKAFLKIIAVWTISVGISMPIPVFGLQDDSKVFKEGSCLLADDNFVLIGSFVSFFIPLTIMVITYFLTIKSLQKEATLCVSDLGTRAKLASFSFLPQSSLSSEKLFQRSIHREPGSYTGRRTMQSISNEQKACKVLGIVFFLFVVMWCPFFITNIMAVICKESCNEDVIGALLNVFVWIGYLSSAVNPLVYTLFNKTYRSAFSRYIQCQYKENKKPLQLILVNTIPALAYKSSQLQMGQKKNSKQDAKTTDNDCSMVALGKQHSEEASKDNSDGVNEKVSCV
# Chain of Gonadotropin-releasing hormone receptor (Homo sapiens) (P30968 whole entry, looked up): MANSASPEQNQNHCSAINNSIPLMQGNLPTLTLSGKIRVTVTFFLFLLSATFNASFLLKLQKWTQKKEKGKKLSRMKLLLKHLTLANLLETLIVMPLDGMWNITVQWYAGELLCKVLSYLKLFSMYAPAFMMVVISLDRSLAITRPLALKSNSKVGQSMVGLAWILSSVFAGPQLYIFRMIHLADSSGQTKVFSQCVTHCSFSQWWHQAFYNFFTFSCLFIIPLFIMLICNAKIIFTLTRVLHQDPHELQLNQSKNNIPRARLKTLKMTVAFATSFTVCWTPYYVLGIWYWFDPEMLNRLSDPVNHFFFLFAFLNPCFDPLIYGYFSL
# Chain of KiSS-1 receptor (Homo sapiens) (Q969F8 whole entry, looked up): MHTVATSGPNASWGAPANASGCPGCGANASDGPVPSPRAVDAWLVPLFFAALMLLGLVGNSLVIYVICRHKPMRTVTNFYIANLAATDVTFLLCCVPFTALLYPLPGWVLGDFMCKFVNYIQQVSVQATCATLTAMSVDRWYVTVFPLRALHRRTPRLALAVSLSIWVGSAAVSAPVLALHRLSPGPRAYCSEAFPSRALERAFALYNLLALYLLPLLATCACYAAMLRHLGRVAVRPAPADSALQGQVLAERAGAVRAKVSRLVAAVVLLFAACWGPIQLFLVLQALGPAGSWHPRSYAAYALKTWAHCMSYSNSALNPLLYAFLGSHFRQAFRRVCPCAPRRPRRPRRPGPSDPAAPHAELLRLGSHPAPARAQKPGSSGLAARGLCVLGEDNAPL
# Chain of Muscarinic acetylcholine receptor M1 (Homo sapiens) (P11229 whole entry, looked up): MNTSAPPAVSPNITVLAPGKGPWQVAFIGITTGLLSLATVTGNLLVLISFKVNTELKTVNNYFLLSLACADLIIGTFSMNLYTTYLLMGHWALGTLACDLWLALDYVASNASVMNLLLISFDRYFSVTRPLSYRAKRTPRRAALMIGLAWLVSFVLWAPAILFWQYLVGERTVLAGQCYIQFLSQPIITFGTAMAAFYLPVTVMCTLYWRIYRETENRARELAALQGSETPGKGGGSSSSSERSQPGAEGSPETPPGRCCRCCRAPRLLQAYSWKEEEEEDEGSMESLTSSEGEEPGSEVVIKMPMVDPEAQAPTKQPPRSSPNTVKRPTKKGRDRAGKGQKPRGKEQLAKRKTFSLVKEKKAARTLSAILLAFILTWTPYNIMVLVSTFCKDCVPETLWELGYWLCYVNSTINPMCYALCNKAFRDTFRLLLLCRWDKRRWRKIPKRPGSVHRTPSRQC
# Chain of Beta-2 adrenergic receptor (Homo sapiens) (P07550 whole entry, looked up): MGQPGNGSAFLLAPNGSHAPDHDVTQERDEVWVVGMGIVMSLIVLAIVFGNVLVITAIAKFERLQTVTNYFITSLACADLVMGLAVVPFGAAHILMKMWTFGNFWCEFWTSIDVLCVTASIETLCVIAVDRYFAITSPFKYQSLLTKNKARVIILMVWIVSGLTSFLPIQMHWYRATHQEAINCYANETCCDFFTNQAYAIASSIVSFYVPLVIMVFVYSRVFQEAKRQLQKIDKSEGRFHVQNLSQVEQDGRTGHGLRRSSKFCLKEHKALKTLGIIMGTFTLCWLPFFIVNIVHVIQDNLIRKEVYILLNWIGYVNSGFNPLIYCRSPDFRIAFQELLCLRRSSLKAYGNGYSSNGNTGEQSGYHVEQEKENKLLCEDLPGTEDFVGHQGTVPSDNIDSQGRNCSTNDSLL
# Chain of D(2) dopamine receptor (Homo sapiens) (P14416 whole entry, looked up): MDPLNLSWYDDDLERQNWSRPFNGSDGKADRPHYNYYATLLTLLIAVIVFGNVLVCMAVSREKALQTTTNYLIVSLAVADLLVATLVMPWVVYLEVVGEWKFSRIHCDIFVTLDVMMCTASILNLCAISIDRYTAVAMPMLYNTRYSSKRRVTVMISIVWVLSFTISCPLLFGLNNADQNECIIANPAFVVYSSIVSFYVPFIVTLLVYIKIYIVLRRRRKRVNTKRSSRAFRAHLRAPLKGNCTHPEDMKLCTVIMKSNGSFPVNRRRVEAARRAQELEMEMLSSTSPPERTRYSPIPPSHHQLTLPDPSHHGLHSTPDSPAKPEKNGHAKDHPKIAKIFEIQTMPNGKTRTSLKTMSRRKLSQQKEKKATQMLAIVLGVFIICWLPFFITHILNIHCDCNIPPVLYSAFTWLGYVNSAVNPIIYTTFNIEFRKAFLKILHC
SMILES,Potency [1],Potency [2],Potency [3],Potency [4],Potency [5],Potency [6],Potency [7],Potency [8],Potency [9],Potency [10],Potency [11],Potency [12],Potency [13],Potency [14],Potency [15],Potency [16],Potency [17],Potency [18]
CCCCC=O,inactive,inactive,inactive,inactive,inactive,inactive,inactive,inactive,inactive,inactive,inactive,inactive,inactive,inactive,inactive,inactive,inactive,
O=C(O)/C=C(\CC(=O)O)C(=O)O,inactive,inactive,inactive,inactive,inactive,inactive,inactive,inactive,inactive,inactive,inactive,inactive,inactive,,,inactive,inactive,inactive
C/C=C/C=C/C=O,inactive,60.7 µM (active),inactive,inactive,inactive,inactive,inactive,inactive,inactive,inactive,inactive,inactive,inactive,,,,,inactive
CCN1C=CN(C)C1C (configuration not stated),inactive,inactive,inactive,inactive,inactive,inactive,inactive,inactive,inactive,inactive,inactive,inactive,,inactive,,inactive,inactive,inactive
NC(CCC(=O)O)C(=O)O (configuration not stated),inactive,inactive,inactive,inactive,inactive,inactive,inactive,inactive,inactive,inactive,inactive,inactive,inactive,,,inactive,inactive,inactive
COc1ccc(CCO)cc1,inactive,inactive,inactive,inactive,inactive,inactive,inactive,inactive,inactive,inactive,inactive,inactive,inactive,,inactive,inactive,inactive,inactive
C[C@]12CCC(=O)C=C1CC[C@H]1[C@@H]3CC[C@](O)(C(=O)CO)[C@@]3(C)C[C@H](O)[C@@]12F,inactive,inactive,inactive,inactive,inactive,inactive,inactive,inactive,inactive,inactive,inactive,inactive,,inactive,,,inactive,inactive
CCCCNc1ccc(C(=O)OCCN(CC)CC)cc1,inactive,inactive,inactive,inactive,inactive,inactive,inactive,inactive,inactive,inactive,3.26 µM (active),inactive,inactive,,inactive,inactive,inactive,inactive
CC1CCC(=O)C1=O (configuration not stated),inactive,inactive,inactive,inactive,inactive,inactive,inactive,inactive,inactive,inactive,inactive,inactive,,inactive,,inactive,inactive,inactive
CCCCCCCOC(=O)CCC,inactive,inactive,inactive,inactive,inactive,inactive,inactive,inactive,inactive,inactive,inactive,inactive,inactive,,inactive,,inactive,inactive
C=CC(=O)NC(C)(C)C,inactive,inactive,inactive,inactive,inactive,inactive,inactive,inactive,inactive,inactive,inactive,inactive,inactive,inactive,,inactive,inactive,
CC(C)c1ccc2ncccc2c1,inactive,inactive,inactive,inactive,inactive,inactive,inactive,inactive,inactive,inactive,inactive,inactive,inactive,,,inactive,inactive,inactive
OCCC1CCCCN1 (configuration not stated),inactive,inactive,inactive,inactive,inactive,inactive,inactive,inactive,inactive,inactive,inactive,inactive,inactive,,,inactive,inactive,inactive
CCOc1ccc(NC(N)=O)cc1,inactive,inactive,inactive,inactive,inactive,inactive,inactive,inactive,inactive,inactive,inactive,inactive,inactive,inactive,,inactive,inactive,
O=C(O)[C@@H]1CSCN1,inactive,inactive,inactive,inactive,inactive,inactive,inactive,inactive,inactive,inactive,inactive,inactive,inactive,,inactive,inactive,inactive,inactive
COC(=O)CC(C)=O,inactive,inactive,inactive,inactive,inactive,inactive,inactive,inactive,inactive,inactive,inactive,inactive,inactive,,,inactive,inactive,inactive

# Reference: PubChem BioAssay (Tox21)
